# Test results: the supplement of paper PMC4466140
# Legend:
# Experiment in all cases: SPOT peptide array binding signal intensity (averaged, normalized) (arbitrary units (background-subtracted, floor 0; scale differs between SH3 domains)); higher = stronger binding of the SH3 domain to the peptide
# AgAbp1 = target: AgAbp1
# Method in brief: (§1)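 Spot intensities were captured after detection with anti-GST antibody, an HRP-linked anti-mouse secondary and luminol, and quantified with Genespotter. The probes were GST-fused SH3 domains from four yeast species, produced in E. coli BL21(DE3), purified on glutathione Sepharose and incubated at 10 μg/ml overnight at 4°C on cellulose-bound synthetic 15-mer peptides with cysteines replaced by serines. Binding signal is the normalized, background-subtracted spot intensity averaged over replicates, and its arbitrary units differ between domains.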
# AgBbc1 = target: AgBbc1
# Method in brief: as §1
# AgBem1-D1 = target: AgBem1-D1
# Method in brief: as §1
# AgBzz1-D1 = target: AgBzz1-D1
# Method in brief: as §1
# AgBzz1-D2 = target: AgBzz1-D2
# Method in brief: as §1
# AgCyk3 = target: AgCyk3
# Method in brief: as §1
# AgFus1 = target: AgFus1
# Method in brief: as §1
# AgHof1 = target: AgHof1
# Method in brief: as §1
# AgHse1 = target: AgHse1
# Method in brief: as §1
# AgLsb1 = target: AgLsb1
# Method in brief: as §1
# AgLsb4 = target: AgLsb4
# Method in brief: as §1
# AgMyo5 = target: AgMyo5
# Method in brief: as §1
# AgNbp2 = target: AgNbp2
# Method in brief: as §1
# AgRvs167 = target: AgRvs167
# Method in brief: as §1
# AgSho1 = target: AgSho1
# Method in brief: as §1
# AgSla1-D1-D2 = target: AgSla1-D1-D2
# Method in brief: as §1
# AgSla1-D3 = target: AgSla1-D3
# Method in brief: as §1
# CaAbp1-D1 = target: CaAbp1-D1
# Method in brief: as §1
# CaAbp1-D2 = target: CaAbp1-D2
# Method in brief: as §1
# CaBbc1 = target: CaBbc1
# Method in brief: as §1
# CaBem1-D1 = target: CaBem1-D1
# Method in brief: as §1
# CaBzz1-D1 = target: CaBzz1-D1
# Method in brief: as §1
# CaBzz1-D2 = target: CaBzz1-D2
# Method in brief: as §1
# CaCyk3 = target: CaCyk3
# Method in brief: as §1
# CaFus1 = target: CaFus1
# Method in brief: as §1
# CaHof1 = target: CaHof1
# Method in brief: as §1
# CaHse1 = target: CaHse1
# Method in brief: as §1
# CaLsb1 = target: CaLsb1
# Method in brief: as §1
# CaLsb4 = target: CaLsb4
# Method in brief: as §1
# CaMyo5 = target: CaMyo5
# Method in brief: as §1
# CaNbp2 = target: CaNbp2
# Method in brief: as §1
# CaRvs167 = target: CaRvs167
# Method in brief: as §1
# CaRvs167-3 = target: CaRvs167-3
# Method in brief: as §1
# CaSho1 = target: CaSho1
# Method in brief: as §1
# CaSla1-D1-D2 = target: CaSla1-D1-D2
# Method in brief: as §1
# CaSla1-D3 = target: CaSla1-D3
# Method in brief: as §1
# ScAbp1 = target: ScAbp1
# Method in brief: as §1
# ScBbc1 = target: ScBbc1
# Method in brief: as §1
# ScBem1-D1 = target: ScBem1-D1
# Method in brief: as §1
# ScBzz1-D1 = target: ScBzz1-D1
# Method in brief: as §1
# ScBzz1-D2 = target: ScBzz1-D2
# Method in brief: as §1
# ScCyk3 = target: ScCyk3
# Method in brief: as §1
# ScFus1 = target: ScFus1
# Method in brief: as §1
# ScHof1 = target: ScHof1
# Method in brief: as §1
# ScHse1 = target: ScHse1
# Method in brief: as §1
# ScLsb1 = target: ScLsb1
# Method in brief: as §1
# ScLsb2 = target: ScLsb2
# Method in brief: as §1
# ScLsb3 = target: ScLsb3
# Method in brief: as §1
# ScLsb4 = target: ScLsb4
# Method in brief: as §1
# ScMyo3 = target: ScMyo3
# Method in brief: as §1
# ScMyo5 = target: ScMyo5
# Method in brief: as §1
# ScNbp2 = target: ScNbp2
# Method in brief: as §1
# ScPex13 = target: ScPex13
# Method in brief: as §1
# ScRvs167 = target: ScRvs167
# Method in brief: as §1
# ScSho1 = target: ScSho1
# Method in brief: as §1
# ScSla1-D1-D2 = target: ScSla1-D1-D2
# Method in brief: as §1
# ScSla1-D3 = target: ScSla1-D3
# Method in brief: as §1
# SpAbp1-D1 = target: SpAbp1-D1
# Method in brief: as §1
# SpBbc1 = target: SpBbc1
# Method in brief: as §1
# SpBzz1-D1 = target: SpBzz1-D1
# Method in brief: as §1
# SpBzz1-D2 = target: SpBzz1-D2
# Method in brief: as §1
# SpCyk3 = target: SpCyk3
# Method in brief: as §1
# SpHof1 = target: SpHof1
# Method in brief: as §1
# SpHof1-2 = target: SpHof1-2
# Method in brief: as §1
# SpHof1-3 = target: SpHof1-3
# Method in brief: as §1
# SpHse1 = target: SpHse1
# Method in brief: as §1
# SpLsb1 = target: SpLsb1
# Method in brief: as §1
# SpLsb4 = target: SpLsb4
# Method in brief: as §1
# SpMyo1 = target: SpMyo1
# Method in brief: as §1
# SpNbp2 = target: SpNbp2
# Method in brief: as §1
# SpPex13 = target: SpPex13
# Method in brief: as §1
# SpRvs167 = target: SpRvs167
# Method in brief: as §1
# SpSla1-D1-D2 = target: SpSla1-D1-D2
# Method in brief: as §1
# SpSla1-D3 = target: SpSla1-D3
# Method in brief: as §1
binder,measurement,setting,value
IKTRSVPKIPSIESV,SPOT peptide array binding signal intensity,AgAbp1,9
same,SPOT peptide array binding signal intensity,AgBbc1,78.8
same,SPOT peptide array binding signal intensity,AgBem1-D1,40
same,SPOT peptide array binding signal intensity,AgBzz1-D1,24.5
same,SPOT peptide array binding signal intensity,AgBzz1-D2,33.5
same,SPOT peptide array binding signal intensity,AgCyk3,1
same,SPOT peptide array binding signal intensity,AgFus1,4
same,SPOT peptide array binding signal intensity,AgHof1,27.8
same,SPOT peptide array binding signal intensity,AgHse1,19.5
same,SPOT peptide array binding signal intensity,AgLsb1,71
same,SPOT peptide array binding signal intensity,AgLsb4,873
same,SPOT peptide array binding signal intensity,AgMyo5,0.75
same,SPOT peptide array binding signal intensity,AgNbp2,2650
same,SPOT peptide array binding signal intensity,AgRvs167,12.7
same,SPOT peptide array binding signal intensity,AgSho1,3
same,SPOT peptide array binding signal intensity,AgSla1-D1-D2,≤ 0
same,SPOT peptide array binding signal intensity,AgSla1-D3,≤ 0
same,SPOT peptide array binding signal intensity,CaAbp1-D1,182
same,SPOT peptide array binding signal intensity,CaAbp1-D2,82
same,SPOT peptide array binding signal intensity,CaBbc1,604
same,SPOT peptide array binding signal intensity,CaBem1-D1,0.5
same,SPOT peptide array binding signal intensity,CaBzz1-D1,197
same,SPOT peptide array binding signal intensity,CaBzz1-D2,245
same,SPOT peptide array binding signal intensity,CaCyk3,85.5
same,SPOT peptide array binding signal intensity,CaFus1,32.5
same,SPOT peptide array binding signal intensity,CaHof1,≤ 0
same,SPOT peptide array binding signal intensity,CaHse1,5
same,SPOT peptide array binding signal intensity,CaLsb1,≤ 0
same,SPOT peptide array binding signal intensity,CaLsb4,1880
same,SPOT peptide array binding signal intensity,CaMyo5,1.25
same,SPOT peptide array binding signal intensity,CaNbp2,320
same,SPOT peptide array binding signal intensity,CaRvs167,339
same,SPOT peptide array binding signal intensity,CaRvs167-3,15
same,SPOT peptide array binding signal intensity,CaSho1,≤ 0
same,SPOT peptide array binding signal intensity,CaSla1-D1-D2,123
same,SPOT peptide array binding signal intensity,CaSla1-D3,≤ 0
same,SPOT peptide array binding signal intensity,ScAbp1,11
same,SPOT peptide array binding signal intensity,ScBbc1,37.8
same,SPOT peptide array binding signal intensity,ScBem1-D1,38.5
same,SPOT peptide array binding signal intensity,ScBzz1-D1,26
same,SPOT peptide array binding signal intensity,ScBzz1-D2,13
same,SPOT peptide array binding signal intensity,ScCyk3,≤ 0
same,SPOT peptide array binding signal intensity,ScFus1,≤ 0
same,SPOT peptide array binding signal intensity,ScHof1,16.2
same,SPOT peptide array binding signal intensity,ScHse1,26
same,SPOT peptide array binding signal intensity,ScLsb1,4
same,SPOT peptide array binding signal intensity,ScLsb2,61
same,SPOT peptide array binding signal intensity,ScLsb3,4820
same,SPOT peptide array binding signal intensity,ScLsb4,1030
same,SPOT peptide array binding signal intensity,ScMyo3,4.5
same,SPOT peptide array binding signal intensity,ScMyo5,7
same,SPOT peptide array binding signal intensity,ScNbp2,3220
same,SPOT peptide array binding signal intensity,ScPex13,633
same,SPOT peptide array binding signal intensity,ScRvs167,2950
same,SPOT peptide array binding signal intensity,ScSho1,25.5
same,SPOT peptide array binding signal intensity,ScSla1-D1-D2,146
same,SPOT peptide array binding signal intensity,ScSla1-D3,38.5
same,SPOT peptide array binding signal intensity,SpAbp1-D1,5
same,SPOT peptide array binding signal intensity,SpBbc1,28.8
same,SPOT peptide array binding signal intensity,SpBzz1-D1,236
same,SPOT peptide array binding signal intensity,SpBzz1-D2,0.5
same,SPOT peptide array binding signal intensity,SpCyk3,≤ 0
same,SPOT peptide array binding signal intensity,SpHof1,6
same,SPOT peptide array binding signal intensity,SpHof1-2,9
same,SPOT peptide array binding signal intensity,SpHof1-3,150
same,SPOT peptide array binding signal intensity,SpHse1,≤ 0
same,SPOT peptide array binding signal intensity,SpLsb1,24.2
same,SPOT peptide array binding signal intensity,SpLsb4,6060
same,SPOT peptide array binding signal intensity,SpMyo1,11.5
same,SPOT peptide array binding signal intensity,SpNbp2,≤ 0
same,SPOT peptide array binding signal intensity,SpPex13,≤ 0
same,SPOT peptide array binding signal intensity,SpRvs167,1930
same,SPOT peptide array binding signal intensity,SpSla1-D1-D2,4
same,SPOT peptide array binding signal intensity,SpSla1-D3,1
